Screens: PubChem, National Center for Advancing Translational Sciences (NCATS)
Rows were chosen to be rich in hits. Some 21% of all compounds tested hit in one or more screens of this group.
HCV inh: qHTS Assay for Inhibitors of Hepatitis C Virus (HCV); Huh7.5.1 HCVcc-Cre infection, luciferase reporter, 44 h; Potency, µM (top dose mostly 41.8 µM), actives largely listed as inhibitors; 340,000 compounds, 3.4% hits
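Infectious HCV cell culture screen: compound-treated cells (1,000/well, pre-plated 4 h) are infected with HCVcc-Cre at roughly 0.5 moi and grown 44 h. Infection is quantified by luciferase signal after 15 min substrate incubation at room temperature.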
Pf growth 96h: Primary qHTS for delayed death inhibitors of the malarial parasite plastid, 96 hour incubation; P. falciparum luciferase reporter growth, 96 h; Potency, µM (doses to about 28.7 µM), hits mostly inhibitors; 320,000 compounds, 6.9% hits; AID 504834, 2011
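Compounds incubated with erythrocytes infected by luciferase-expressing P. falciparum (2% hematocrit, 0.05% parasitemia final) for 96 hours, 37 C in 5% CO2. Growth inhibition scored as decreased luciferase luminescence.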
Shiga toxin inh: A qHTS for Small Molecule Inhibitors of Shiga Toxin; Vero cells, Shiga toxin protein synthesis inhibition reporter; inhibition, % at 38.7 µM; 290,000 compounds, 9.2% hits; AID 2315, 2010; in the data active = inhibition mostly above about 28%, no sharp cut-off; inactive = mostly below about 43%
AMA1-RON2 inh: qHTS for Inhibitors of AMA1-RON; Towards Development of Antimalarial Drug Lead: Primary Screen; Potency, µM (titrated, usually from 58.2 µM), hits mostly inhibitors; Plasmodium falciparum AMA1 (3D7) - RON2 peptide interaction; 360,000 compounds, 0.2% hits; AlphaScreen AMA1-biotinylated RON2 peptide binding; also: nearly all actives have a fitted effect of over 45% in size
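AMA1 (3D7) with his tag at 25 nM final met compounds first, then biotinylated RON2 peptide at 25 nM; detection used donor plus acceptor beads, 10 µg/mL apiece, read by AlphaScreen after 30 min at room temperature.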
Pf growth 48h: Primary qHTS for delayed death inhibitors of the malarial parasite plastid, 48 hour incubation | AID 504832, 2011 | P. falciparum luciferase growth in erythrocytes, 48 h | Potency, µM (doses to about 28.7 µM), hits mostly inhibitors | 310,000 compounds, 5.9% hits
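Parasite viability was followed by luminescence of a genomically integrated firefly luciferase. Cultures held 0.1% parasitemia at 2% hematocrit (final), incubated under 5% CO2 at 37 C.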
Cycloheximide cs: Cycloheximide Counterscreen for Small Molecule Inhibitors of Shiga Toxin; cell reporter, cycloheximide protein synthesis inhibition counterscreen; 300,000 compounds, 12% hits; max response, %; AID 2314, 2010; in the data active = max response mostly above about 13%, no sharp cut-off; inactive = mostly below about 14%; also: read at 38.3 µM for the half of the compounds with a filed dose
Large screens that a line does not name were inactive. Unless noted, calls follow the shape of the dose curve; as a rule, active = well fitted curve in the direction sought with a large enough effect; inconclusive = small, poorly fitted or top-dose-only effect, or another doubt; inactive = no such curve, though single readings can be large; an effect the other way counts as inactive or inconclusive.

O=C1c2ccccc2C(Nc2ccc3c(c2)OCO3)N1Cc1ccco1 (configuration not stated)	Pf growth 96h inconclusive, Shiga toxin inh 21.2
Cc1cc(=O)oc2c(C(=O)/C=C/c3ccccc3)c(O)ccc12	Pf growth 48h 5.9µM (no result: Pf growth 96h)
CC(=O)N1N=C(c2c(-c3ccccc3)c3cc(C)ccc3[nH]c2=O)CC1c1ccco1 (configuration not stated)	HCV inh inconclusive, Pf growth 96h 5.2µM, Pf growth 48h 15µM
O=C(CC1CC1)Nc1ccc2c(c1)[C@H]1C[C@H](CC(=O)N3CCc4ccccc4C3)O[C@@H](CO)[C@H]1O2	none (no result: HCV inh, Pf growth 96h, Shiga toxin inh, Pf growth 48h, Cycloheximide cs)
CC(C)(C)c1ccc2cccc(F)c2n1	none (no result: HCV inh, Pf growth 96h, Shiga toxin inh, Pf growth 48h, Cycloheximide cs)
Cc1ccc(NC(=O)C2CCCN2S(=O)(=O)c2ccc(-c3ccc(=O)[nH]n3)s2)c(C)c1 (configuration not stated)	Pf growth 96h inconclusive, Pf growth 48h inconclusive
COc1cc(C(=O)O[C@H]2CC(C)=CC[C@@]3(C)CC[C@@](O)(C(C)C)[C@H]23)ccc1O	Pf growth 96h inconclusive, Pf growth 48h inconclusive
O=C(Nc1ccc(Br)cc1)c1ccc(F)c(S(=O)(=O)NCc2cccs2)c1	HCV inh 5.01µM, Pf growth 96h inconclusive, Pf growth 48h inconclusive
O=C(CCc1nnc(C2CCCCC2)o1)N1CCN(C2CCCCC2)CC1	none
Cc1ccc(NC(=O)CNC(C)c2ccccc2)cc1 (configuration not stated)	Shiga toxin inh 49.8, Cycloheximide cs 29.2
CCOC(=O)c1cc(-c2ccccc2)sc1NC(=S)Nc1cc(C)ccn1	Pf growth 96h 13.1µM, Pf growth 48h inconclusive
COc1ccc2c(c1)CCCC2=O	none (no result: Pf growth 96h, Shiga toxin inh, Pf growth 48h, Cycloheximide cs)
Cn1c(=O)c2sc3c(c2n(CC(=O)Nc2ccccc2)c1=O)COC(C)(C)C3	Pf growth 96h inconclusive, Pf growth 48h inconclusive
COc1ccccc1CN1CC(C(=O)N2CCC(C(=O)c3ccccc3)CC2)CCC1=O (configuration not stated)	Shiga toxin inh 58, Pf growth 48h inconclusive, Cycloheximide cs 36
Cc1cccc([C@@H]2[C@@H]3C(=O)N(Cc4ccccc4)C(=O)[C@@H]3[C@]3(CC(C)C)C(=O)N(c4cccc(Cl)c4)C(=O)N23)c1	Pf growth 96h inconclusive, Pf growth 48h inconclusive
COc1cc(/C=C2/SC(=Nc3ccc(O)cc3)NC2=O)ccc1O	HCV inh inconclusive, Pf growth 96h inconclusive, Pf growth 48h inconclusive
CN(C)S(=O)(=O)c1cccc(NC(=O)COC(=O)CNC(=O)c2cccc([N+](=O)[O-])c2)c1	none
c1ccc(CN=C2NN=C(c3cc4ccccc4o3)CS2)cc1	Pf growth 96h inconclusive, Shiga toxin inh 44, Pf growth 48h inconclusive, Cycloheximide cs 26
COc1ccc(N(CCCN2C(=O)c3cccc4cccc(c34)C2=O)C(=O)c2ccncc2)cc1	Pf growth 96h 1.5µM, Pf growth 48h 2.3µM
O=C(NN=C1c2ccccc2-c2ccccc21)c1ccccc1	HCV inh inconclusive, Pf growth 96h 8.3µM
CC(O)/C=C/c1ccc2ccccc2n1 (configuration not stated)	HCV inh 11µM, Shiga toxin inh 33, Cycloheximide cs 23 (no result: Pf growth 96h)
COc1ccc(C(=O)NCCc2c[nH]c3ccccc23)cc1S(=O)(=O)N1CCCCC1C (configuration not stated)	HCV inh inconclusive, Pf growth 96h 13µM, Pf growth 48h 8.3µM (no result: Shiga toxin inh, Cycloheximide cs)
CN(C)c1ccc(C(CNS(=O)(=O)c2ccc(F)cc2)c2c[nH]c3ccccc23)cc1 (configuration not stated)	HCV inh inconclusive, AMA1-RON2 inh inconclusive
Cc1csc(NC(=O)c2ccc(C(=O)Nc3nc(C)cs3)cc2)n1	Pf growth 96h inconclusive, Pf growth 48h inconclusive (no result: HCV inh, AMA1-RON2 inh)
O=C(NCCCN1CCOCC1)c1[nH]c(C(F)(F)F)nc1-c1ccccc1	none (no result: HCV inh, Pf growth 96h, Shiga toxin inh, Pf growth 48h, Cycloheximide cs)
Cc1c2cnn(CC(=O)NCCCN3CC(C)CC(C)C3)c(=O)c2c(C)n1Cc1ccccc1Cl (configuration not stated)	Pf growth 48h 6.6µM
COc1ccc(-c2cc(=O)c3c(O)cc(O)cc3o2)cc1O	Shiga toxin inh 70.1, Cycloheximide cs 34.0 (no result: HCV inh, Pf growth 96h, AMA1-RON2 inh, Pf growth 48h)
COc1ccc(NC2CCCN(C(=O)c3csc(C(C)C)n3)C2)cc1 (configuration not stated)	Pf growth 96h inconclusive
O=C(CSc1nnc(-c2ccc3c(c2)OCO3)o1)Nc1ncc(Cl)cc1Cl	Pf growth 96h inconclusive, Shiga toxin inh 31, Cycloheximide cs 19
Cc1ccc(OCc2nc(-c3cccs3)no2)c([N+](=O)[O-])c1	HCV inh inconclusive, Pf growth 96h inconclusive, Shiga toxin inh 99.7, Cycloheximide cs 45.5
